Results filed as inconclusive are left out. Calls of active or inactive are those of the source. Calls follow the shape of the dose curve; as a rule, active = well fitted curve in the direction sought with a large enough effect; inconclusive = small, poorly fitted or top-dose-only effect, or another doubt; inactive = no such curve, though single readings can be large; an effect the other way counts as inactive or inconclusive.
Legend:
[1] = UWB1.289 Cancer Cell Toxicity qHTS against the NCATS CANVASS Library (AID 1347347); also: nearly all actives have a fitted effect of over 60% in size; also: potency is read from the fitted curve at half-maximal effect
Outline: (§1)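 Viability read-out: CellTiter-Glo luminescence after 72 h compound exposure at 37 °C/5% CO2. Cells plated at 1000/well, 4 h pre-incubation; 11-point titration. Bortezomib served as control.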

[2] = HEK293 18hr Apoptosis Induction qHTS against the NCATS CANVASS Library (AID 1347357)
Outline: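 HEK293 cells (500/well, DMEM + 10% FBS) treated with an 11-point series for 18 h at 37 degrees C. Caspase-3/7 activity read by Caspase-Glo luminescence after 15 min at room temperature.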

[3] = HPAF-II 18hr Apoptosis Induction qHTS against the NCATS CANVASS Library (AID 1347360)
Outline: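 HPAF-II cells at 500/well were exposed for 18 h at 37 C to an 11-point compound series. Caspase-3/7 activity was read by Caspase-Glo luminescence after 15 min at RT.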

[4] = DH5-alpha competent E. coli microbial cell viability qHTS against the NCATS CANVASS Library (AID 1347377); conditions: outcome: dose series up to 46.1 µM unless noted
Outline: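 DH5-alpha E. coli suspension was exposed to an 11-point compound series overnight at 37 °C. Viable cells quantified by ATP luminescence (BacTiter-Glo) after 20 min at room temperature.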

[5] = KB-8-5-11 Cancer Cell Toxicity qHTS against the NCATS CANVASS Library (AID 1347364); also: nearly all actives have a fitted effect of over 75% in size; also: potency is read from the fitted curve at half-maximal effect
Outline: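 KB-8-5-11 cells, 500/well in DMEM + 10% FBS, given compounds in an 11-point series. Incubated 72 h at 37 °C. Viability by CellTiter-Glo luminescence. Confirmation also run with 1 uM tariquidar.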

[6] = Inflammasome Signaling qHTS Counterscreen: IL-1-beta AlphaLISA counterscreen against the NCATS CANVASS Library (AID 1347381);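 also: cell-free check with purified IL-1β in medium and no THP-1 cells; series mostly up to about 57 µM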
Outline: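 Cell-free interference check: compounds added to medium spiked with 4 pg purified IL-1β. Anti-IL-1β acceptor beads (6 ug/mL) with 0.6 nM biotinylated antibody added for 1 h at RT, then streptavidin donor beads (24 ug/mL) for 30 min in the dark. AlphaLISA read at 680/615 nm.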

[7] = Panc-1005 Cancer Cell Toxicity qHTS against the NCATS CANVASS Library (AID 1347349); also: nearly all actives have a fitted effect of over 60% in size; also: potency is read from the fitted curve at half-maximal effect
Outline: as §1

[8] = biological target: Luciferin 4-monooxygenase (Photinus pyralis) (UniProt P08659); assay: Firefly luciferase counterscreen qHTS: Assay Interference Panel against the NCATS CANVASS Library (AID 1347363); also: series mostly up to about 57 µM
Chain of Luciferin 4-monooxygenase (Photinus pyralis) (P08659 whole entry, looked up): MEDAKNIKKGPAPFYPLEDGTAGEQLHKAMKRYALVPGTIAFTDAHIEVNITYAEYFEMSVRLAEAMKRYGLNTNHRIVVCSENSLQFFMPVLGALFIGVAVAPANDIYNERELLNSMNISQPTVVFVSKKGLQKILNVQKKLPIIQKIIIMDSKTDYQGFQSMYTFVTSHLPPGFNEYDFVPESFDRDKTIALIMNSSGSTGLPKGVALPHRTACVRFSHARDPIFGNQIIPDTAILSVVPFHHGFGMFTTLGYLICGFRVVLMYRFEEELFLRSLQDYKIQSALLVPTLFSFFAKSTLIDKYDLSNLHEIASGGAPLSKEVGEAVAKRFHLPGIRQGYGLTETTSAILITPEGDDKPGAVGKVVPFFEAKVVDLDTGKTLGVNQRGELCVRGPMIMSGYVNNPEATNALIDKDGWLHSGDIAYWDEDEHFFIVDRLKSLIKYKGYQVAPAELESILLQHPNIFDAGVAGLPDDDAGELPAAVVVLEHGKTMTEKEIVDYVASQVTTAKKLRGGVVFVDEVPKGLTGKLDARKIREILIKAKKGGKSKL
Outline: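 Purified P. pyralis luciferase was added to compounds (11-point series) preincubated 15 min at room temperature with substrate containing 0.013 mM D-luciferin and 0.013 mM ATP; luminescence was read after 5 min.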

[9] = qHTS for Antimalaria activity screened against the NCATS CANVASS Library (AID 1347380); also: nearly all actives have a fitted effect of over 40% in size; also: potency is read from the fitted curve at half-maximal effect
Outline: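 Red blood cells infected with P. falciparum Dd2 (2.5% hematocrit final, 0.3% parasitemia) were exposed to compounds in an 11-point qHTS series for 72 hr at 37C under 5% O2 and 5% CO2. Lysis buffer with SYBR Green was then added for 18 hr, and fluorescence was read at 485/535 nm.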

Measured: Potency

C[C@]12CC[C@]3(C1)[C@H](CC2=O)CC(OC(=O)c1ccccc1)[C@H]1[C@@](CO)(C(=O)O)CCC[C@@]13C (stereo partly drawn)
inactive: [1] | [2] | [3] | [4]

O=C(O)Cc1c[nH]c2ccccc12
inactive: [1] | [2] | [3] | [5] | [6]

CCC[C@@H](C)/C=C(\C)[C@H](O)[C@H](C)/C=C/CC[C@@H](O)[C@H](C)[C@H](O)[C@H](C)[C@H](O)[C@H](C)[C@H]1O[C@H]([C@H](C)C(=O)O)CC[C@@H]1C
active: [1] 6.66 µM | [7] 4.21 µM | [5] 11.8 µM | [9] 5.94 µM
inactive: [2] | [3] | [8] | [6]

C/C=C/C=C/C1(O)C2C=C3C(=O)CC45C(=O)C(O)=C(C)C(=O)C4C1C1(C(=O)C(O)=C(C)C(=O)C351)C2C (stereo not drawn)
inactive: [1] | [8] | [5] | [4] | [6]

CCCCCCCCCCCCCCC[C@H](O)C[C@@H](O)C[C@@H](O)C[C@@H](O)C[C@@H](O)C[C@H]1CC=CC(=O)O1
inactive: [8] | [6]
active: [1] 2.11 µM | [7] 1.88 µM | [9] 3.75 µM

C/C1=C\CC(=O)/C=C/C=C\c2csc(n2)[C@@H](C)NC(=O)C[C@@](S)([C@@H](C)C(=O)O)CC1
inactive: [1] | [3] | [9]

CCCCCCCCC[C@@H]1C[C@@H]2CC[C@H]3[C@@H](C(=O)OCCCCN=C(N)N)[C@@H](C)N=C(N1)N23
inactive: [2] | [8]
active: [1] 10.3 µM | [7] 14.7 µM | [9] 1.64 µM

CO[C@@H]1C[C@@H](C[C@H]2CC[C@H](C)[C@H]([C@@H](C)C(=O)O)O2)O[C@]2(O[C@](C)([C@H]3CC[C@@](C)([C@@H]4O[C@@H]([C@H]5O[C@](C)(O)[C@H](C)C[C@@H]5C)C[C@@H]4C)O3)C[C@H]2C)[C@@H]1C
active: [1] 3.34 µM | [9] 0.0042 µM
inactive: [2] | [6]

CO[C@H]1/C=C/CC[C@@H](S[C@@H]2O[C@H](CO)[C@@H](O)[C@H](O)[C@H]2O)CC(=O)O[C@@H](/C(C)=C/[C@H](C)C(=O)CCCC2CC(=O)NC(=O)C2)[C@@H](C)[C@@H]1O
inactive: [3] | [8] | [9] | [6]
active: [1] 2.98 µM | [7] 4.21 µM

Cc1cc(O)cc2oc(C[C@H](C)O)cc(=O)c12
not listed: [3] | [6] | [7]
inactive: all other assays above

C=C1C(=O)C[C@H]2C[C@@H]1[C@]2(C)CCC=C(C)C
inactive: [1] | [7] | [4] | [6]

C[C@@H]1C(=O)[C@]23CC[C@H]1C[C@]21O[C@H]2C(C)(C)C=CC(=O)[C@]23COC1=O
inactive: [1] | [3] | [8] | [9] | [6]

C=C[C@]1(C)CC[C@@H]([C@H](C)C(=O)/C=C/C(C)C)O1
inactive: [1] | [8] | [5] | [4] | [6]

C/C=C/C(=O)[C@@H](C)C1=CC(=O)C2=C(O[C@@]34CC[C@H](O)C(C)(C)[C@@H]3CC[C@H](C)[C@@]4(C)C2)C1=O
active: [1] 21.1 µM | [7] 4.21 µM | [5] 14.8 µM
inactive: [8] | [4]

O=C1C[C@@H](c2ccc(O)c(-c3c(O)cc(O)c4c3O[C@H](c3ccc(O)cc3)CC4=O)c2)Oc2cc(O)cc(O)c21
inactive: [2] | [8] | [5]

Oc1ccc(C2c3c(O)cc(O)cc3[C@@H]3C(c4ccc(O)cc4)c4c(O)cc(O)cc4[C@H]23)cc1 (stereo partly drawn)
not listed: [2] | [7] | [9]
inactive: all other assays above

CC(=O)NC[C@@H]1O[C@H](CC/C=C(C)/C(C)=C/C=O)[C@H](C)C[C@H]1O
not listed: [6] | [7]
inactive: all other assays above

C=C1C[C@@]23C=CC(=O)[C@@](C)(CCC(=O)Nc4c(O)ccc(C(=O)O)c4O)C2C[C@@H]1C(O)C3 (stereo partly drawn)
inactive: [1] | [5] | [4] | [9] | [6]

C=C(NC(=O)c1csc(-c2nc3c(cc2O)-c2nc(cs2)C(=O)NC(C(C)O)C(=O)N/C(=C(\C)O)c2nc(cs2)C(=O)NC2c4nc(cs4)C(=O)NC(COC(=O)c4c5c6c(cccc6n4O)COC(=O)[C@@H](OC4C[C@](C)(O)[C@H](N(C)C)[C@H](C)O4)C2OC5)c2nc-3cs2)n1)C(N)=O (stereo partly drawn)
active: [9] 0.334 µM
inactive: [1] | [5] | [6]

COc1ccc(CCCc2cc(O)c(OC)c(O)c2)c(O)c1O
inactive: [1] | [2] | [3] | [5] | [4]

C[C@@H]1O[C@@H](O[C@@H]2[C@@H](O)[C@H](O[C@@H]3[C@@H](O)[C@@H](O)C(O[C@H]4[C@H](OC(=O)[C@]56CCC(C)(C)C[C@H]5C5=CCC7[C@@]8(C)C[C@H](O)[C@H](O[C@@H]9C[C@H](CO)[C@@H](O)[C@H](O)[C@H]9O)[C@@](C)(CO)C8[C@H](O)C[C@@]7(C)[C@]5(C)CC6)OC[C@H](O)[C@@H]4O)O[C@H]3C)OC[C@H]2O)[C@H](O)[C@H](O)[C@H]1O (stereo partly drawn)
inactive: [2] | [3] | [8] | [5]

COc1c(O)cc2oc(-c3ccccc3)cc(=O)c2c1O
inactive: [7] | [2] | [4] | [6]

Source: PubChem BioAssay (NCATS)
